In PubChem BioAssay:
Values joined by “and” are separate entries in the source; they are usually repeats but may differ in a detail not shown here. Equal values may be shown once. A number with no mark means an inactive call.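 The calls were made as follows: active = inhibition at or above 50% relative to wild type and mutant plate controls; inactive = inhibition below 50%.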

Experiment: loss of swimming-algae plug formation – whole organism, Chlamydomonas reinhardtii, WT vs cilia-less mutant, absorbance, 96-well, primary screen (AID 463189);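 also: 0% = wild type cc124 cells in DMSO and 100% = ciliumless bld1 mutant cells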
Conditions: Chlamydomonas reinhardtii gravitaxis, OD600 absorbance, 2 days; at 10 µM; hits give high values

Row | Structure (SMILES) | inhibition
1 | CN(N=O)c1cc(O)ccc1O | 2.32%
2 | COC(=O)N1CCN(C(=O)Cc2ccc(Cl)c(Cl)c2)C(CN2CCCC2)C1 (stereo not drawn) | -0.837%
3 | N#CC(C#N)=Cc1cc(O)c(O)c(O)c1 | 7.39%
4 | Clc1cc(I)cc(Cl)c1NC1=NCCN1 | 9.51%
5 | C[N+]1(C)CCC(OC(=O)C(c2ccccc2)c2ccccc2)CC1 | -7.08%
6 | Cc1ccc(S(=O)(=O)N[C@@H](CCCCN)C(=O)CCl)cc1 | 5.31%
7 | CN1CC[C@@]2(C)c3cc(O)ccc3N(C)C12 (stereo partly drawn) | -1.8%
8 | COc1ccc2[nH]cc(CCN)c2c1 | 3.77%
9 | NCCc1ccc(S(=O)(=O)F)cc1 | 0.651%
10 | COc1ccc2c(c[n+](C)c3c4cc5c(cc4ccc23)OCO5)c1OC | 47%
11 | NCCc1c[nH]c2ccc(O)cc12 | -4.38%
12 | CCN(CCCl)Cc1ccccc1Br | 6.59%
13 | S=C(NC1CCCCC1)N1CCC(c2cnc[nH]2)CC1 | 12.6%
14 | N[C@@H](CCl)C(=O)O | 3.95%
15 | C[C@]12CC[C@H](O)CC1=CC[C@@H]1[C@@H]2CC[C@]2(C)C(=O)CC[C@@H]12 | -2.3%
16 | CC(=O)NBr | 10%
17 | CC1=NN=C(c2ccc(N)cc2)c2cc3c(cc2C1)OCO3 | -2.8%
18 | N[C@H](CCCCCP(=O)(O)O)C(=O)O | -8.7%
19 | CCCN(CCC)[C@H]1CCc2c(F)ccc(O)c2C1 | -6.79%

Row | Structure (SMILES) | inhibition
20 | O=S1(=O)N(CCN2CC=C(c3c[nH]c4cc(F)ccc34)CC2)c2cccc3c2N1CCC3 | -4.93%
21 | NC(N)=Nc1ccc2[nH]c3c(c2c1)C[C@@]1(O)[C@H]2Cc4ccc(O)c5c4[C@@]1(CCN2CC1CC1)[C@H]3O5 | -0.588%
22 | CC1Cc2cc3c(cc2C(c2ccc(N)cc2)=NN1)OCO3 (stereo not drawn) | 0.595%
23 | COc1ccc(CNC(=O)/C=C/c2ccc3[nH]cc(CCN(C)C)c3c2)cc1 | -7.85%
24 | CCCN1CCC[C@@H]2Cc3[nH]ncc3C[C@H]21 | 1.82% and 2.66%
25 | NCC(CP(=O)(O)O)c1ccc(Cl)cc1 (stereo not drawn) | -3.38%
26 | CCN(CC)C(=O)N[C@@H]1C=C2c3cccc4[nH]cc(c34)C[C@H]2N(C)C1 | 9.57%
27 | CCCN1CCC[C@@H](c2cccc(C#N)c2)C1 | 9.39%
28 | O=C(OC1CCN(CCCl)CC1)C(c1ccccc1)c1ccccc1 | -11.2%
29 | NNC(N)=O | 1.88%
30 | O=C1C=CC(=O)C=C1 | -11.2%
31 | N[C@@]1(C(=O)O)CC[C@@H](C(=O)O)C1 | 5%
32 | COc1ccc2c(c1)C13CCCCC1C(C2)N(C)CC3 (stereo not drawn) | 6.06%
33 | NC(=O)CI | -0.903%
34 | C[C@H]1C2Cc3ccc(O)cc3C1(C)CCN2CC1CC1 (stereo partly drawn) | 8.28%
35 | O=C1CC[C@@]2(O)C3Cc4ccc(O)c5c4C2(CCN3CC2CC2)[C@H]1O5 (stereo partly drawn) | -3.7%
36 | S=C=Nc1cccc(C2(N3CCCCC3)CCCCC2)c1 | 10.2%
37 | Oc1ccc2c3c1O[C@H]1c4[nH]c5ccccc5c4C[C@@]4(O)C(C2)N(CC2CC2)CCC314 (stereo partly drawn) | 3.32%
38 | C[N+](C)(C)CCOC(=O)CBr | 0.371%
